Results: ChEMBL document CHEMBL3988442, “University of Dundee, Small-Polar-MMV Screening Library” (2021)
For part of these data: Potency and affinity values are given separately.

How the values were obtained:
Parameters in all cases: scale not given: direction of the effect not stated beside the values
[1] = molecular target: Protein translocase subunit SecA (Escherichia coli (strain K12)) (UniProt P10408); experiment: Assay to Identify E. coli SecA ATPase Inhibitors; format: functional; details: 30 µM
Protein translocase subunit SecA (Escherichia coli (strain K12)), sequence (P10408 whole entry): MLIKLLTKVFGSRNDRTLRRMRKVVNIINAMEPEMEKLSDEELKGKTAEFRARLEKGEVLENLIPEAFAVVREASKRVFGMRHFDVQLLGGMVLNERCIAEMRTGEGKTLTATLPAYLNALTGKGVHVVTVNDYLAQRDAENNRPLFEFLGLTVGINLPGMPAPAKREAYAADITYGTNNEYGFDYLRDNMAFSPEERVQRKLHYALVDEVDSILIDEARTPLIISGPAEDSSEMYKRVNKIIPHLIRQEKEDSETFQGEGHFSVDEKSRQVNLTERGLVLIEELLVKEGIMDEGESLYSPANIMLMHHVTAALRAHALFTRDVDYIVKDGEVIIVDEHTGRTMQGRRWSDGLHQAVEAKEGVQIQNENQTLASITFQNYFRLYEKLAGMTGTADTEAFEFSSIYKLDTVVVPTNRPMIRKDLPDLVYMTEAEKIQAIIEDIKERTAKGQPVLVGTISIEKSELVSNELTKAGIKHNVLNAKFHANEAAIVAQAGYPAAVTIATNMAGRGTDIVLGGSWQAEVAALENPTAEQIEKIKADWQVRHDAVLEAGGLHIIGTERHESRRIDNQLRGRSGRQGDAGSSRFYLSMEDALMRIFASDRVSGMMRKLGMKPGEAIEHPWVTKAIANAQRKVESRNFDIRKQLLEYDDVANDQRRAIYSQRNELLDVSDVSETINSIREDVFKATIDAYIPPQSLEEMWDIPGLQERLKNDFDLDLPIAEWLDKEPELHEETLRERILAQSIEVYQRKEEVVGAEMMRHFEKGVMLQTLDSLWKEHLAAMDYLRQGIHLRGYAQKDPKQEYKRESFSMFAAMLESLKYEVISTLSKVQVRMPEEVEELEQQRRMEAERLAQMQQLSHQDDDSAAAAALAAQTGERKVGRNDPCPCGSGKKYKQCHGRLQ

[2] = molecular target: T1, Ubiquitin-activating enzyme e1, putative (Leishmania donovani (strain BPK282A1)) (UniProt E9BSI1); experiment: Leishmania donovani Ubiquitin Activating Enzyme (LdE1); format: functional; details: 30 µM
T1 sequence (whole entry): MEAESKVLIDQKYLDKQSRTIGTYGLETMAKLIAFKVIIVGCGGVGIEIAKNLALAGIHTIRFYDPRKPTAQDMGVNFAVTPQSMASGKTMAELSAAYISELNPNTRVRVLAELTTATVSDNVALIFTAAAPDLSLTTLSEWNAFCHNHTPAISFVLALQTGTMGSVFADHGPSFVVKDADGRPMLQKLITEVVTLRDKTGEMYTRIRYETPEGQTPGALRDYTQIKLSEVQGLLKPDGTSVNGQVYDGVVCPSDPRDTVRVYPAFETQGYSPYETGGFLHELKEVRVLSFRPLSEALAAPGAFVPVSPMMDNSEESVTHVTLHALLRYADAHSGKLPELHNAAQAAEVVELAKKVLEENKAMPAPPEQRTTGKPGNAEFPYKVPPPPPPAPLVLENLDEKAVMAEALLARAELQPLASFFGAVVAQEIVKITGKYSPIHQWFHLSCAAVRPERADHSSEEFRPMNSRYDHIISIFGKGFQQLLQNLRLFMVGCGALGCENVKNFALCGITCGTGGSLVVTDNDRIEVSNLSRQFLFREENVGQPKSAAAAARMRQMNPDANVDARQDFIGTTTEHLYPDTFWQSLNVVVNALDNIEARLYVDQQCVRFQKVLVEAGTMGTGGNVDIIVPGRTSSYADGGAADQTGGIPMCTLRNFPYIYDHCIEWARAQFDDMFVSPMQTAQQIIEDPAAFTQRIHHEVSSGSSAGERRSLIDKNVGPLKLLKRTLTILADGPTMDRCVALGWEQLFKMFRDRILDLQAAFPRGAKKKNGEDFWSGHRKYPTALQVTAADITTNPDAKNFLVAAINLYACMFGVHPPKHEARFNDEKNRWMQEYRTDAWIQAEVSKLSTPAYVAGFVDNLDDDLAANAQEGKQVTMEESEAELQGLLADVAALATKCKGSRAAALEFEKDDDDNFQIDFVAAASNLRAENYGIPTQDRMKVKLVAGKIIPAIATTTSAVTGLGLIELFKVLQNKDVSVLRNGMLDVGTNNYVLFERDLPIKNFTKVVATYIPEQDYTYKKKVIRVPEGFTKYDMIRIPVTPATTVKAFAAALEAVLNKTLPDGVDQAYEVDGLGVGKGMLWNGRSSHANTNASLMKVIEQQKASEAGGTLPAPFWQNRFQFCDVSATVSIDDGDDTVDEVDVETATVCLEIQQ

[3] = molecular target: Sialic acid-binding Ig-like lectin 9 (Homo sapiens) (UniProt Q9Y336); experiment: Hs-Siglec9 ALPHAscreen SOP 20170721; details: 10 µM
Sialic acid-binding Ig-like lectin 9 (Homo sapiens), sequence (Q9Y336 whole entry): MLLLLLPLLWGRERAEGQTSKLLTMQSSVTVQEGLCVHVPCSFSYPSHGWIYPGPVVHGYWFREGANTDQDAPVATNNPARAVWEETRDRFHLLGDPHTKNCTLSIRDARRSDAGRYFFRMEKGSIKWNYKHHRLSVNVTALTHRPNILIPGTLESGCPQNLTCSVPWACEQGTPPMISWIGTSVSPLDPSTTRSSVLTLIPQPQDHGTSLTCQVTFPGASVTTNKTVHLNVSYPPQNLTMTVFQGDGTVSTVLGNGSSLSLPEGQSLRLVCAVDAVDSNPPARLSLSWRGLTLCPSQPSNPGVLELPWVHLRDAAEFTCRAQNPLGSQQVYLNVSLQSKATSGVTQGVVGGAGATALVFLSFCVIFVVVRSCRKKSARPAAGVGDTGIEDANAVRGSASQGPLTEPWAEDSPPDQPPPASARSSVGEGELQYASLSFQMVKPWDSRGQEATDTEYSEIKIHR

Trypanosoma cruzi = experiment: Trypanosoma cruzi phosphomannomutase and mannose-1-phosphate guanylyltransferase assay; format: functional; details: 10 µM
[4] = molecular target: T2, Arginase-2, mitochondrial (Homo sapiens) (UniProt P78540); experiment: in vitro enzyme assay to detect the production of urea directly proportional to the activity of Arginase II; format: functional; details: 33.3 µM; note: in the data most compounds retested in dose-response had high values
T2 sequence (whole entry): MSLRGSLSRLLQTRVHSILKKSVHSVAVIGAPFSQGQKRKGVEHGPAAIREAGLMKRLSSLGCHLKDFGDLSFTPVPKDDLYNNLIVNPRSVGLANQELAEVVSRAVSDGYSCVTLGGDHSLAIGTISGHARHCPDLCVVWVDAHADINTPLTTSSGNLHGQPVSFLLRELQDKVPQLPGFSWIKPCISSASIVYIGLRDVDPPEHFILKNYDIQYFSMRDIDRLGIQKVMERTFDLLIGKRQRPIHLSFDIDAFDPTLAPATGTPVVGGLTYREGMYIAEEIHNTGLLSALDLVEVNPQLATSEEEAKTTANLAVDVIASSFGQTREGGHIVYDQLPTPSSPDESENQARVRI

[5] = molecular target: T3, Proteasome subunit beta (Trypanosoma cruzi) (UniProt O96673); experiment: Trypanosoma cruzi proteasome chymotrypsin-like activity (TcProtChymo) assay.; note: in the data most compounds retested in dose-response had high values; format: functional; details: 9.37 µM
T3 sequence (whole entry): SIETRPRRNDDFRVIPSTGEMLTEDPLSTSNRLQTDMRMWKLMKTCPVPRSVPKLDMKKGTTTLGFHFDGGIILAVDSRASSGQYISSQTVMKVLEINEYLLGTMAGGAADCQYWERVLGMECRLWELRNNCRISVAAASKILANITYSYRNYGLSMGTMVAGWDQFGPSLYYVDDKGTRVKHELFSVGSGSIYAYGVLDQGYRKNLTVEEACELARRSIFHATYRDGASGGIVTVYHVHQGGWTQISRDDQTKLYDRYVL

Homo sapiens = organism: Homo sapiens; experiment: To identify inhibition of the IFN signalling (Jak-Stat) pathway via expression of an eGFP reporter gene under the control of an IFN-stimulated response element (ISRE) containing MxA promoter.; format: functional; details: 30 µM
[6] = molecular target: T4, Tyrosyl-tRNA synthetase, putative (Trypanosoma cruzi (strain CL Brener)) (UniProt Q4DSP6); experiment: Trypanosoma cruzi tyrosyl tRNA synthetase (TcYRS) _High Tyrosine SOP; format: functional; details: 30 µM; note: in the data most compounds retested in dose-response had high values
T4 sequence (whole entry): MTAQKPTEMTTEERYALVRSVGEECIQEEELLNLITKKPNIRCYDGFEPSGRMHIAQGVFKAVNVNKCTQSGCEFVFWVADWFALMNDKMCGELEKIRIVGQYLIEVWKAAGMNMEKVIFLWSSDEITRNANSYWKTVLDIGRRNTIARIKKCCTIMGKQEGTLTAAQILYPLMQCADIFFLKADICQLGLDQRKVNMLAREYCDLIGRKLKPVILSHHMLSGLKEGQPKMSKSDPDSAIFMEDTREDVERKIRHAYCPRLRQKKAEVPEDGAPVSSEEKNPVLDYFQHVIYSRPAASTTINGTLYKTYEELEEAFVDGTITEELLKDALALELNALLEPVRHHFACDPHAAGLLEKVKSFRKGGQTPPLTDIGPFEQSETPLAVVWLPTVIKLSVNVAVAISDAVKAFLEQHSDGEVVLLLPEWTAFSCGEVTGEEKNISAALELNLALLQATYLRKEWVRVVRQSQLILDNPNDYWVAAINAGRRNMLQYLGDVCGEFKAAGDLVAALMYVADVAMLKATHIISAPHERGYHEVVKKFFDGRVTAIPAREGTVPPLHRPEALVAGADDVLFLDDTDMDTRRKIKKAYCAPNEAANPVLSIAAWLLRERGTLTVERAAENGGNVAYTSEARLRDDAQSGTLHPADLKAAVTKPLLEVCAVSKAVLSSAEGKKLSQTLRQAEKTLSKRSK

[7] = molecular target: T4, Tyrosyl-tRNA synthetase, putative (Trypanosoma cruzi (strain CL Brener)); experiment: Trypanosoma cruzi tyrosyl tRNA synthetase (TcYRS) SOP; format: functional; details: 30 µM
[8] = molecular target: Chromo domain-containing protein 1 (Saccharomyces cerevisiae (strain ATCC 204508 / S288c) (Baker's yeast)) (UniProt P32657); experiment: ScCHD-1 Enzyme Inhibition Assay; format: functional; details: 30 µM; note: in the data most compounds retested in dose-response had high values
Chromo domain-containing protein 1 (Saccharomyces cerevisiae (strain ATCC 204508 / S288c) (Baker's yeast)), sequence (P32657 whole entry, the tested form may be a part): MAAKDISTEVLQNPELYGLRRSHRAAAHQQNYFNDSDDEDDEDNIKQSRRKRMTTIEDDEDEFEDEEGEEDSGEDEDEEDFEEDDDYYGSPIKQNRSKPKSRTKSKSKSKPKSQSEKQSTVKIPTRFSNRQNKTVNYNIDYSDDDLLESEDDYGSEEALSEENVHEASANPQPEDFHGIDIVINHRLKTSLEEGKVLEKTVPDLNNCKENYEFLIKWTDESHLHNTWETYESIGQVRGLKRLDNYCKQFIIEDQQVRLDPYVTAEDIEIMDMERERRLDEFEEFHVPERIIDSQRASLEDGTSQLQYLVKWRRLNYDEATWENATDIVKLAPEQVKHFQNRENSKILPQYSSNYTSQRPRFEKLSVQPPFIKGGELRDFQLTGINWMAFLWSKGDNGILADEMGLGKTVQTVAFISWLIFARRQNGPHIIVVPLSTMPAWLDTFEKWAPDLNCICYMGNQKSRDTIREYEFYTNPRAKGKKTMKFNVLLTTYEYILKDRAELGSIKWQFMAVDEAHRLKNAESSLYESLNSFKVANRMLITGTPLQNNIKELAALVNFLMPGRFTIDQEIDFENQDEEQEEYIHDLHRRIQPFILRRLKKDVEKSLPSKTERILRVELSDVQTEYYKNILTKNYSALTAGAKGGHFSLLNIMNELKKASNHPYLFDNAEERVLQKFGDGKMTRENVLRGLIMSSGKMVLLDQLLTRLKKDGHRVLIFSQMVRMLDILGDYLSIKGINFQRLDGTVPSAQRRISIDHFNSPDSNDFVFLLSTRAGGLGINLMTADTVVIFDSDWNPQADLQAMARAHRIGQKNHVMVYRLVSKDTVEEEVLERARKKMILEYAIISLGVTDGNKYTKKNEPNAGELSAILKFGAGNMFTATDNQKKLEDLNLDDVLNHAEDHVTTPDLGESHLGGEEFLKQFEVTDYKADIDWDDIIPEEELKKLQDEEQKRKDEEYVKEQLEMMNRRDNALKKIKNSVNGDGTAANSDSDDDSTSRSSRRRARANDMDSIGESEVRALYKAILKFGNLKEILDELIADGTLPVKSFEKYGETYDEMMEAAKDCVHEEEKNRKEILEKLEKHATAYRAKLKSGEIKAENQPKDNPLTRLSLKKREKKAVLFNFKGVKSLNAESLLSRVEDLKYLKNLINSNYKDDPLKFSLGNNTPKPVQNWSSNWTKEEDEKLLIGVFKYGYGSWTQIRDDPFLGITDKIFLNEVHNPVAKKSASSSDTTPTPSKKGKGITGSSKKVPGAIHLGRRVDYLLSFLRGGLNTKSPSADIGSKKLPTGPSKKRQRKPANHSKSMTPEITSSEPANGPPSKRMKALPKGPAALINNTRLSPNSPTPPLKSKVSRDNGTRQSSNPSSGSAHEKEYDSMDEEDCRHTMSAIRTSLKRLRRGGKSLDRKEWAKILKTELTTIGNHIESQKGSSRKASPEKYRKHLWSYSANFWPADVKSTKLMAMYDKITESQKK

SMILES | Percent Effect [1] [%] | Percent Effect [2] [%] | Percent Effect [3] [%] | Percent Effect (Trypanosoma cruzi) [%] | Percent Effect [4] [%] | Percent Effect [5] [%] | Percent Effect (Homo sapiens) [%] | Percent Effect [6] [%] | Percent Effect [7] [%] | Percent Effect [8] [%]
Cc1noc(C)c1CN1CCN(Cc2nccn2C)CC1 | -3.95 | 2.67 | 3.64 | -1.81 | -0.444 | 13.7 | -5.05 | 6.84 | 7.69 | -11.9
COc1ncccc1CNC(=O)c1cccnc1O | -1.81 | 12.8 | -3.2 | 5.35 | 1.23 | 8.79 | -10.7 | 11 | 22.9 | -2.93
CCCn1ncc2c(C(=O)Nc3cnn(CC)c3C)cc(C3CC3)nc21 | 1.41 | 12 | -1.57 | 2.76 | 3.98 | 17.4 | 2.46 | 2.12 | 12.5 | -24.6
CCc1noc(C(C)N2CCC(N3CCCC3)CC2)n1 (stereo not given) | -9.65 | 16 | 8.32 | 5.02 | -5.76 | 7.38 | -3.75 | 5.79 | 12.8 | -10.6
CCc1nc(C2CCCN2C(=O)CCCn2cccn2)no1 (stereo not given) | -1.9 | 5.2 | 9.24 | 4.66 | 8.4 | 8.25 | 4.76 | 1.96 | 4.71 | -9.39
CCc1nc(CN2CCN(C(=O)C3CCCCC3)CC2)cs1 | -3.52 | 17.9 | -8.26 | 7.23 | 1.64 | 8.28 | 12 | 5.26 | 20.5 | -7.32
COc1c(C2CCCN2C(=O)c2cncnc2C)c(C)nn1C (stereo not given) | 0.687 | 20.8 | 0.3 | -7.46 | -3.48 | 18.8 | 21.6 | 3.92 | 9.41 | -6.48
Cc1ccoc1-c1nnc(CN2CCCC(Cn3cncn3)C2)o1 (stereo not given) | -4.32 | 0 | 3.64 | 2.54 | 7.38 | -8.45 | 14.1 | 3.35 | 1.21 | -1.2
CCN(C)Cc1cnc(S(=O)(=O)CC)n1CCOC | -9.54 | 0 | -2.25 | -3.4 | 2.45 | -0.856 | 0.566 | 1.6 | 4.88 | 2.11
Cc1ccc(-c2nc(CNCC3CN(C)CCO3)cs2)o1 (stereo not given) | 0.253 | 28.6 | -5.08 | 6.53 | -12.9 | 25.4 | 20 | 6.86 | 21.2 | -12.3
CCC(O)CN1CCN(C(=O)c2sccc2OC)CC1 (stereo not given) | 0.313 | 7.79 | 10.4 | 2.24 | -3.89 | 0.526 | 16.7 | 3.92 | 16.5 | -3.7
O=C(CC1CCCC1)N1C[C@@H]2CCN(c3cccnc3)C[C@@H]2C1 | -3.01 | 3.9 | 3.29 | -3.94 | 2.28 | 19.3 | 35.3 | 2.9 | 0 | -2.18
CC(=O)N1CCCC1c1csc(Nc2cnccn2)n1 (stereo not given) | 0.761 | 9.33 | -8.01 | -5.33 | 2.21 | 11.8 | 20 | 3.17 | 10 | -25.7
Cc1nc(O)c2nnn(C[C@H]3CCCN3C(=O)C(C)(C)C)c2n1 | -2.69 | 12 | 5.82 | -2.37 | -1.33 | 7.88 | 12.7 | 5.29 | 10 | -20.8
COc1ccc(OC)c(Sc2ncccc2C(=O)N(C)CCC#N)c1 | -2.48 | 16.9 | -3.09 | 0.75 | 0 | 15.5 | 32.7 | 4.83 | 10 | -12.2
COc1ccc(CN2CCC[C@@H]3CN(C(=O)c4ccco4)C[C@@H]32)cc1 | -4.96 | 11.7 | -12.3 | -3.6 | -4.05 | 17.6 | 3.21 | 3.68 | 10.3 | 0.299
Cc1ccoc1-c1nnc(CN2CCn3c(nnc3C3CC3)C2)o1 | -3.51 | 0 | -0.995 | 0.201 | 0.444 | -4.16 | 7.27 | -1.58 | -10.3 | -2.12
CCc1ccsc1C(=O)N1CCN(C(=O)CC(F)(F)F)CC1 | 2.23 | 18.2 | 11.7 | 1.68 | 1.02 | 10.5 | -19.1 | 6.86 | 23.5 | -4.02
Cc1cnn(CC2CCCN2C(=O)c2cc3c(F)cccc3[nH]2)c1 (stereo not given) | -2.09 | 5.2 | 8.2 | -5.6 | -2.66 | 2.81 | 26.7 | 1.96 | 11.8 | -1.7
Cc1cc(C)n2cc(CN3CCCC3Cn3nc(C)nc3C)nc2n1 (stereo not given) | -6.31 | -2.67 | 2.66 | 3.41 | 3.1 | 10.6 | 1.56 | 16.3 | 15.4 | -6.76
O=C(CCOc1ccc(Cl)cc1)N1CCN(c2cnccn2)CC1 | -5.29 | 18.2 | 5.24 | -0.746 | 0.615 | 10.2 | 25.2 | 9.8 | 21.2 | -8.03
CCCn1ncc2c(C(=O)Nc3n[nH]c(SC)n3)cc(C3CC3)nc21 | -0.744 | 14.7 | -0.527 | -0.395 | -13.7 | 11.8 | 13.4 | -10.6 | 17.5 | -26.6
CNC(=O)[C@@H]1C[C@H]2CN(Cc3nccs3)C[C@H]2N1C | 0.644 | 27.3 | -2.68 | 0.75 | 2.28 | 19.7 | 11.3 | 12.6 | 22.5 | -5.35
COC(=O)N1C[C@H]2CC[C@@H]1CN(Cc1cscn1)C2 | -8.16 | 0 | 5.89 | 7.66 | -1.05 | 9.93 | 28.6 | 5.85 | 14.6 | -2.59
